Results reported in the antibiotic and cytotoxicity screens of Wong et al. (2023).
In all, about 39,000 compounds went through this assay and about 3,300 (8.5%) were called active. Many of the other results were omitted from the sample, so actives are more common in it than they were.

These molecules were tested on HepG2 (assay: cytotoxicity call (relative viability < 0.9)). Details: 10 µM.

SMILES | cytotoxicity call
C[C@@H]1CN([C@@H](C)CO)C(=O)c2cc(NC(=O)CCC(F)(F)F)ccc2O[C@@H]1CN(C)Cc1ccc(Oc2ccccc2)cc1 | active
Cc1noc(C)c1S(=O)(=O)Nc1ccc2c(c1)C(=O)N([C@H](C)CO)C[C@H](C)[C@@H](CN(C)Cc1ccc(C(=O)O)cc1)O2 | inactive
C[C@@H]1CN([C@@H](C)CO)C(=O)c2cccc(NC(=O)Nc3ccc(C(F)(F)F)cc3)c2O[C@@H]1CN(C)Cc1ccc(-c2ccccc2)cc1 | inactive
C[C@H](CO)N1C[C@H](C)[C@@H](CN(C)Cc2ccc(Cl)c(Cl)c2)Oc2ccc(NS(=O)(=O)c3ccccc3)cc2CC1=O | inactive
COc1ccc(CN(C)C[C@H]2Oc3ccc(NC(=O)CCCCCC(=O)Nc4ccccc4N)cc3CC(=O)N([C@H](C)CO)C[C@H]2C)cc1 | inactive
C[C@@H]1CCCCO[C@H](CN(C)Cc2ccc3c(c2)OCO3)[C@@H](C)CN([C@H](C)CO)C(=O)c2cc(NC(=O)Nc3cccc4ccccc34)ccc2O1 | inactive
C[C@@H]1CN([C@H](C)CO)C(=O)c2cc(NC(=O)Nc3ccc4c(c3)OCO4)ccc2O[C@@H](C)CCCCO[C@@H]1CN(C)S(=O)(=O)c1ccc(F)cc1 | inactive
C[C@@H]1CN([C@@H](C)CO)C(=O)c2cc(NC(=O)C3CCCCC3)ccc2O[C@@H](C)CCCCO[C@@H]1CN(C)Cc1ccc(C(F)(F)F)cc1 | inactive
Cc1noc(C)c1S(=O)(=O)N(C)C[C@H]1Oc2ccc(NC(=O)c3ccncc3)cc2C(=O)N([C@H](C)CO)C[C@@H]1C | inactive
C[C@@H]1CN([C@@H](C)CO)C(=O)c2cc(NC(=O)Nc3ccc(C(F)(F)F)cc3)ccc2O[C@@H](C)CCCCO[C@@H]1CN(C)Cc1ccncc1 | active
Cc1ccc(S(=O)(=O)Nc2ccc3c(c2)C(=O)N([C@@H](C)CO)C[C@H](C)[C@@H](CN(C)C(=O)Nc2ccc(C(F)(F)F)cc2)OCCCC[C@@H](C)O3)cc1 | active
CC(C)(C)OC(=O)CC[C@]12N=C(c3ccc(OCCCO)cc3)O[C@H]1c1ccccc1N(Cc1ccccc1)C2=O | inactive
C[C@@H]1CCCCO[C@H](CN(C)S(=O)(=O)c2ccccc2)[C@H](C)CN([C@H](C)CO)C(=O)c2cc(NS(=O)(=O)c3cn(C)cn3)ccc2O1 | inactive
Cc1ccc(S(=O)(=O)N(C)C[C@@H]2Oc3c(NC(=O)Nc4ccc(C(F)(F)F)cc4)cccc3C(=O)N([C@H](C)CO)C[C@H]2C)cc1 | inactive
COc1ccc(CN(C)C[C@H]2OCCCC[C@H](C)Oc3ccc(NS(=O)(=O)c4ccc(Cl)cc4)cc3C(=O)N([C@H](C)CO)C[C@@H]2C)cc1 | inactive
C[C@H]1CN([C@@H](C)CO)C(=O)c2cc(NC(=O)Nc3ccc4c(c3)OCO4)ccc2O[C@H]1CN(C)Cc1ccc(C(F)(F)F)cc1 | inactive
